{"source": "the supplement of paper PMC4466140", "binders": {"B1": {"name": "unnamed (peptide)", "chain": "PSRRDSLSIPRAVDA"}}}
{"biological_target": "AgAbp1", "test": "SPOT peptide array binding signal intensity (averaged, normalized) (arbitrary units (background-subtracted, floor 0; scale differs between SH3 domains)); higher = stronger binding of the SH3 domain to the peptide", "how_it_was_run": "(§1)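 Cellulose membranes carried synthetic 15-mer peptides with cysteines swapped for serines. These were incubated overnight at 4°C with 10 μg/ml of GST-fused SH3 domains from four yeast species in TBS-based blocking buffer. Binding signal, detected with anti-GST antibody and quantified in Genespotter, is the normalized, background-subtracted spot intensity averaged over replicates, in arbitrary units specific to each domain.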"}
{"binder": "B1", "SPOT peptide array binding signal intensity": "≤ 0"}
{"biological_target": "AgBbc1", "test": "SPOT peptide array binding signal intensity (averaged, normalized) (arbitrary units (background-subtracted, floor 0; scale differs between SH3 domains)); higher = stronger binding of the SH3 domain to the peptide", "how_it_was_run": "as §1"}
{"binder": "B1", "SPOT peptide array binding signal intensity": 41.5}
{"biological_target": "AgBem1-D1", "test": "SPOT peptide array binding signal intensity (averaged, normalized) (arbitrary units (background-subtracted, floor 0; scale differs between SH3 domains)); higher = stronger binding of the SH3 domain to the peptide", "how_it_was_run": "as §1"}
{"binder": "B1", "SPOT peptide array binding signal intensity": 56}
{"biological_target": "AgBzz1-D1", "test": "SPOT peptide array binding signal intensity (averaged, normalized) (arbitrary units (background-subtracted, floor 0; scale differs between SH3 domains)); higher = stronger binding of the SH3 domain to the peptide", "how_it_was_run": "as §1"}
{"binder": "B1", "SPOT peptide array binding signal intensity": 17}
{"biological_target": "AgBzz1-D2", "test": "SPOT peptide array binding signal intensity (averaged, normalized) (arbitrary units (background-subtracted, floor 0; scale differs between SH3 domains)); higher = stronger binding of the SH3 domain to the peptide", "how_it_was_run": "as §1"}
{"binder": "B1", "SPOT peptide array binding signal intensity": 30}
{"biological_target": "AgCyk3", "test": "SPOT peptide array binding signal intensity (averaged, normalized) (arbitrary units (background-subtracted, floor 0; scale differs between SH3 domains)); higher = stronger binding of the SH3 domain to the peptide", "how_it_was_run": "as §1"}
{"binder": "B1", "SPOT peptide array binding signal intensity": "≤ 0"}
{"biological_target": "AgFus1", "test": "SPOT peptide array binding signal intensity (averaged, normalized) (arbitrary units (background-subtracted, floor 0; scale differs between SH3 domains)); higher = stronger binding of the SH3 domain to the peptide", "how_it_was_run": "as §1"}
{"binder": "B1", "SPOT peptide array binding signal intensity": 5}
{"biological_target": "AgHof1", "test": "SPOT peptide array binding signal intensity (averaged, normalized) (arbitrary units (background-subtracted, floor 0; scale differs between SH3 domains)); higher = stronger binding of the SH3 domain to the peptide", "how_it_was_run": "as §1"}
{"binder": "B1", "SPOT peptide array binding signal intensity": 10}
{"biological_target": "AgHse1", "test": "SPOT peptide array binding signal intensity (averaged, normalized) (arbitrary units (background-subtracted, floor 0; scale differs between SH3 domains)); higher = stronger binding of the SH3 domain to the peptide", "how_it_was_run": "as §1"}
{"binder": "B1", "SPOT peptide array binding signal intensity": 14.5}
{"biological_target": "AgLsb1", "test": "SPOT peptide array binding signal intensity (averaged, normalized) (arbitrary units (background-subtracted, floor 0; scale differs between SH3 domains)); higher = stronger binding of the SH3 domain to the peptide", "how_it_was_run": "as §1"}
{"binder": "B1", "SPOT peptide array binding signal intensity": 13.5}
{"biological_target": "AgLsb4", "test": "SPOT peptide array binding signal intensity (averaged, normalized) (arbitrary units (background-subtracted, floor 0; scale differs between SH3 domains)); higher = stronger binding of the SH3 domain to the peptide", "how_it_was_run": "as §1"}
{"binder": "B1", "SPOT peptide array binding signal intensity": 2.5}
{"biological_target": "AgMyo5", "test": "SPOT peptide array binding signal intensity (averaged, normalized) (arbitrary units (background-subtracted, floor 0; scale differs between SH3 domains)); higher = stronger binding of the SH3 domain to the peptide", "how_it_was_run": "as §1"}
{"binder": "B1", "SPOT peptide array binding signal intensity": "≤ 0"}
{"biological_target": "AgNbp2", "test": "SPOT peptide array binding signal intensity (averaged, normalized) (arbitrary units (background-subtracted, floor 0; scale differs between SH3 domains)); higher = stronger binding of the SH3 domain to the peptide", "how_it_was_run": "as §1"}
{"binder": "B1", "SPOT peptide array binding signal intensity": 6}
{"biological_target": "AgRvs167", "test": "SPOT peptide array binding signal intensity (averaged, normalized) (arbitrary units (background-subtracted, floor 0; scale differs between SH3 domains)); higher = stronger binding of the SH3 domain to the peptide", "how_it_was_run": "as §1"}
{"binder": "B1", "SPOT peptide array binding signal intensity": 1.67}
{"biological_target": "AgSho1", "test": "SPOT peptide array binding signal intensity (averaged, normalized) (arbitrary units (background-subtracted, floor 0; scale differs between SH3 domains)); higher = stronger binding of the SH3 domain to the peptide", "how_it_was_run": "as §1"}
{"binder": "B1", "SPOT peptide array binding signal intensity": "≤ 0"}
{"biological_target": "AgSla1-D1-D2", "test": "SPOT peptide array binding signal intensity (averaged, normalized) (arbitrary units (background-subtracted, floor 0; scale differs between SH3 domains)); higher = stronger binding of the SH3 domain to the peptide", "how_it_was_run": "as §1"}
{"binder": "B1", "SPOT peptide array binding signal intensity": 0.5}
{"biological_target": "AgSla1-D3", "test": "SPOT peptide array binding signal intensity (averaged, normalized) (arbitrary units (background-subtracted, floor 0; scale differs between SH3 domains)); higher = stronger binding of the SH3 domain to the peptide", "how_it_was_run": "as §1"}
{"binder": "B1", "SPOT peptide array binding signal intensity": 0.5}
{"biological_target": "CaAbp1-D1", "test": "SPOT peptide array binding signal intensity (averaged, normalized) (arbitrary units (background-subtracted, floor 0; scale differs between SH3 domains)); higher = stronger binding of the SH3 domain to the peptide", "how_it_was_run": "as §1"}
{"binder": "B1", "SPOT peptide array binding signal intensity": "≤ 0"}
{"biological_target": "CaAbp1-D2", "test": "SPOT peptide array binding signal intensity (averaged, normalized) (arbitrary units (background-subtracted, floor 0; scale differs between SH3 domains)); higher = stronger binding of the SH3 domain to the peptide", "how_it_was_run": "as §1"}
{"binder": "B1", "SPOT peptide array binding signal intensity": 25}
{"biological_target": "CaBbc1", "test": "SPOT peptide array binding signal intensity (averaged, normalized) (arbitrary units (background-subtracted, floor 0; scale differs between SH3 domains)); higher = stronger binding of the SH3 domain to the peptide", "how_it_was_run": "as §1"}
{"binder": "B1", "SPOT peptide array binding signal intensity": 354}
{"biological_target": "CaBem1-D1", "test": "SPOT peptide array binding signal intensity (averaged, normalized) (arbitrary units (background-subtracted, floor 0; scale differs between SH3 domains)); higher = stronger binding of the SH3 domain to the peptide", "how_it_was_run": "as §1"}
{"binder": "B1", "SPOT peptide array binding signal intensity": 4}
{"biological_target": "CaBzz1-D1", "test": "SPOT peptide array binding signal intensity (averaged, normalized) (arbitrary units (background-subtracted, floor 0; scale differs between SH3 domains)); higher = stronger binding of the SH3 domain to the peptide", "how_it_was_run": "as §1"}
{"binder": "B1", "SPOT peptide array binding signal intensity": 123}
{"biological_target": "CaBzz1-D2", "test": "SPOT peptide array binding signal intensity (averaged, normalized) (arbitrary units (background-subtracted, floor 0; scale differs between SH3 domains)); higher = stronger binding of the SH3 domain to the peptide", "how_it_was_run": "as §1"}
{"binder": "B1", "SPOT peptide array binding signal intensity": 93}
{"biological_target": "CaCyk3", "test": "SPOT peptide array binding signal intensity (averaged, normalized) (arbitrary units (background-subtracted, floor 0; scale differs between SH3 domains)); higher = stronger binding of the SH3 domain to the peptide", "how_it_was_run": "as §1"}
{"binder": "B1", "SPOT peptide array binding signal intensity": 3}
{"biological_target": "CaFus1", "test": "SPOT peptide array binding signal intensity (averaged, normalized) (arbitrary units (background-subtracted, floor 0; scale differs between SH3 domains)); higher = stronger binding of the SH3 domain to the peptide", "how_it_was_run": "as §1"}
{"binder": "B1", "SPOT peptide array binding signal intensity": 65}
{"biological_target": "CaHof1", "test": "SPOT peptide array binding signal intensity (averaged, normalized) (arbitrary units (background-subtracted, floor 0; scale differs between SH3 domains)); higher = stronger binding of the SH3 domain to the peptide", "how_it_was_run": "as §1"}
{"binder": "B1", "SPOT peptide array binding signal intensity": 1}
{"biological_target": "CaHse1", "test": "SPOT peptide array binding signal intensity (averaged, normalized) (arbitrary units (background-subtracted, floor 0; scale differs between SH3 domains)); higher = stronger binding of the SH3 domain to the peptide", "how_it_was_run": "as §1"}
{"binder": "B1", "SPOT peptide array binding signal intensity": "≤ 0"}
{"biological_target": "CaLsb1", "test": "SPOT peptide array binding signal intensity (averaged, normalized) (arbitrary units (background-subtracted, floor 0; scale differs between SH3 domains)); higher = stronger binding of the SH3 domain to the peptide", "how_it_was_run": "as §1"}
{"binder": "B1", "SPOT peptide array binding signal intensity": "≤ 0"}
{"biological_target": "CaLsb4", "test": "SPOT peptide array binding signal intensity (averaged, normalized) (arbitrary units (background-subtracted, floor 0; scale differs between SH3 domains)); higher = stronger binding of the SH3 domain to the peptide", "how_it_was_run": "as §1"}
{"binder": "B1", "SPOT peptide array binding signal intensity": "≤ 0"}
{"biological_target": "CaMyo5", "test": "SPOT peptide array binding signal intensity (averaged, normalized) (arbitrary units (background-subtracted, floor 0; scale differs between SH3 domains)); higher = stronger binding of the SH3 domain to the peptide", "how_it_was_run": "as §1"}
{"binder": "B1", "SPOT peptide array binding signal intensity": 1.5}
{"biological_target": "CaNbp2", "test": "SPOT peptide array binding signal intensity (averaged, normalized) (arbitrary units (background-subtracted, floor 0; scale differs between SH3 domains)); higher = stronger binding of the SH3 domain to the peptide", "how_it_was_run": "as §1"}
{"binder": "B1", "SPOT peptide array binding signal intensity": 28.5}
{"biological_target": "CaRvs167", "test": "SPOT peptide array binding signal intensity (averaged, normalized) (arbitrary units (background-subtracted, floor 0; scale differs between SH3 domains)); higher = stronger binding of the SH3 domain to the peptide", "how_it_was_run": "as §1"}
{"binder": "B1", "SPOT peptide array binding signal intensity": 0.5}
{"biological_target": "CaRvs167-3", "test": "SPOT peptide array binding signal intensity (averaged, normalized) (arbitrary units (background-subtracted, floor 0; scale differs between SH3 domains)); higher = stronger binding of the SH3 domain to the peptide", "how_it_was_run": "as §1"}
{"binder": "B1", "SPOT peptide array binding signal intensity": 1}
{"biological_target": "CaSho1", "test": "SPOT peptide array binding signal intensity (averaged, normalized) (arbitrary units (background-subtracted, floor 0; scale differs between SH3 domains)); higher = stronger binding of the SH3 domain to the peptide", "how_it_was_run": "as §1"}
{"binder": "B1", "SPOT peptide array binding signal intensity": 8}
{"biological_target": "CaSla1-D1-D2", "test": "SPOT peptide array binding signal intensity (averaged, normalized) (arbitrary units (background-subtracted, floor 0; scale differs between SH3 domains)); higher = stronger binding of the SH3 domain to the peptide", "how_it_was_run": "as §1"}
{"binder": "B1", "SPOT peptide array binding signal intensity": "≤ 0"}
{"biological_target": "CaSla1-D3", "test": "SPOT peptide array binding signal intensity (averaged, normalized) (arbitrary units (background-subtracted, floor 0; scale differs between SH3 domains)); higher = stronger binding of the SH3 domain to the peptide", "how_it_was_run": "as §1"}
{"binder": "B1", "SPOT peptide array binding signal intensity": 1.25}
{"biological_target": "ScAbp1", "test": "SPOT peptide array binding signal intensity (averaged, normalized) (arbitrary units (background-subtracted, floor 0; scale differs between SH3 domains)); higher = stronger binding of the SH3 domain to the peptide", "how_it_was_run": "as §1"}
{"binder": "B1", "SPOT peptide array binding signal intensity": "≤ 0"}
